# ± gives the standard deviation of the averaged measurements. In all, about 25,000 sequences were measured (“ln(normalized median fluorescence intensity)”: median about 8.9, highest 2% from about 10 on). This is one part of a sample in which the highest values are shown more often than they occur.
# Test system: PfAP2-LT AP2 domain (GST-tagged)
# Experiment: gcPBM binding intensity (ln(normalized median fluorescence intensity)); higher = stronger DNA binding
# Method in brief: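 GST-tagged P. falciparum DNA-binding domains produced in E. coli were incubated for 1 h on an Agilent 4 × 180k array of primer-extended double-stranded 36-bp intergenic genomic probes with negative controls. Binding intensity is the highest Masliner-normalised natural-log median intensity across replicate spots of either probe orientation, with bound protein detected by Alexa488 anti-GST antibody at 488 nm.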
row,Sequence,gcPBM binding intensity (ln)
1,TATAGATACCTATACACACACACACGGACATATATA [CACACA_site7585],10 ± 0.25
2,TAACAAATATTATTTTGTACATAATATATATATATA [XGTACX_site6898],8.6 ± 0.32
3,TACATAAATTAAAACACACACACACCCAAAAAAAAA [CACACA_site2261],9.9 ± 0.22
4,TTTTTTTTTTTTTTTTTTTTTTTCTTTATTTTTTTT [CACACA_negctrl_site703],8.16 ± 0.43
5,AAAAAAAAAAAAGAACGTACAAATTAATTTATAGAA [XGTACX_site5584],8.73 ± 0.57
6,TCTTTATTATTCGCCACACACATATAAATATAAATA [CACACA_site7441],8.93 ± 0.4
7,ATCGTAGTATAATATGAACACACACCCACCCACAAA [CACACA_site8616],9.71 ± 0.29
8,ATTCAAATATTAAAAAGTACAAAAAAAAAACAAAAA [XGTACX_site1174],8.63 ± 0.5
9,TATGAAAAAAAAAAAAAAAAAAAAAAAAAAAAAAAA [XGTACX_negctrl_site587],8.02 ± 0.15
10,CTGTTTAAAATATAAACACACATTGTTTGCTTTAGA [CACACA_site1301],8.71 ± 0.4
11,TTGGTCTTTTAAAAAAGTACAAAAAAAAAAAAAAAA [XGTACX_site1665],8.08 ± 0.55
12,TTAAAGCACCCATGCACACACACAAGGGAAAAGAAA [CACACA_site4289],9.49 ± 0.4
13,CATTATAAGAGACACACACACATATATAAATATGTA [CACACA_site6621],9.63 ± 0.38
14,AAAAATAAAAAAATGACACACATATATATATATATA [CACACA_site2307],9.85 ± 0.11
15,TATACACATATATAAACACACAAAAAAAAAAAAAAA [CACACA_site7041],8.88 ± 0.49
16,TATATATATTTATGTTGTACAAAATATTATTACGTA [XGTACX_site5384],8.57 ± 0.36
17,AGAAAAGGACATATATGTACTTATCAATATAGAAAC [XGTACX_site1042],9.04 ± 0.48
18,CATATATAGATATATACACACATACATACATACATA [CACACA_site7748],9.3 ± 0.27
19,TATAATATTCTATATGCATGTACACCATTCTTTATT [TGCATGCA_site688],9.15 ± 0.45
20,CATACACAGAAACACACACACATATATATATATATA [CACACA_site4519],10.2 ± 0.3
21,AACACGCGCAGACACACACACACACCCACATATATA [CACACA_site2205],10.3 ± 0.27
22,TACCAATAAATGAAGGTGCGTGCTTGCCTTTGCTAT,8.95 ± 0.31
23,CAAGCACAGAAACACACACACACACCGACACAGACA [CACACA_site4359],10.1 ± 0.15

row,Sequence,gcPBM binding intensity (ln)
1,AAGAAAATAGGGTTCATAGGATTATACTTTTGGAAT [TGCATGCA_negctrl_site80],8.59 ± 0.54
2,ATAAAAATATATGAAACACACAGTTTCTATAAGAAA [CACACA_site4156],8.68 ± 0.47
3,TAAAAGGGGATATATGAACACACAAAAAAAAAATAT [CACACA_site8940],9.04 ± 0.64
4,AGTAGTCTGGAGAAAAGTACATAGTATCTGGTAACC [XGTACX_site2024],8.81 ± 0.58
5,GTTTGGTGGTGTTTTGGTACGTACGGGGGTGTATGT [XGTACX_site1211],9.88 ± 0.16
6,TACAGACATAGACACACACACACGCATAAAAAAAAA [CACACA_site6820],10 ± 0.51
7,ACAGAAAAAAAACACACACACATAATATACATACAT [CACACA_site1932],9.82 ± 0.19
8,AAGACACAAAAACACACACACATACATACATACATA [CACACA_site454],9.99 ± 0.31
9,CACACGCACGAACACACACACACACGCATATAAATA [CACACA_site6302],10.2 ± 0.3
10,TATATATATATATATACACACATACAGATATATATT [CACACA_site4629],9.5 ± 0.38
11,CAAGGAACCAGACACACACACATAAATGTATATATA [CACACA_site752],9.62 ± 0.47
12,CATATACATACACATACACACATACACCCATACACA [CACACA_site8514],9.68 ± 0.29
13,ATATATATATATATATGTACATATAATTTTTTTTTT [XGTACX_site6948],9.56 ± 0.16
14,GTATATATATATATATATATATATATATATATATAT [CACACA_negctrl_site609],9.63 ± 0.042
15,AAATAAATGAAACACACACACACAAAAAAAAAAAAC [CACACA_site2625],10.2 ± 0.28
16,AAAATGAACTCACGAGCACACACACCCATATATATA [CACACA_site8247],9.72 ± 0.25
17,CATATAAATAAATACACACACACACGCCTTATAATT [CACACA_site7830],10.19 ± 0.078
18,GAATAAATTGTATTGTGTACATATAAAAGCATCTAA [XGTACX_site8271],8.8 ± 0.4
19,ACTTGTAAGAAACACACACACACACCCATATATATA [CACACA_site796],10.2 ± 0.16
20,TACATACATACATACACACACACATATATATACATA [CACACA_site853],10.1 ± 0.23
21,ACCCATAAAAAGGATACACACACACCCACCCATATA [CACACA_site8205],10.3 ± 0.29
22,ATATAATCAGCTTCTCTTTTATGCTAAAAAAAAAAA [CACACA_negctrl_site1310],8.25 ± 0.3
23,CAAGAAAATGGACACACACACATATATATATATATA [CACACA_site6010],10.37 ± 0.092

row,Sequence,gcPBM binding intensity (ln)
1,TTACAAAAAAATAATTGTACATACAATTTCTGTTAT [XGTACX_site877],8.71 ± 0.45
2,CATATGTATATGACTACACACAAGGGTGTACATATA [CACACA_site1164],9.2 ± 0.38
3,TAAATAAAAAAACACACACACATATATATATATATA [CACACA_site2269],10.2 ± 0.36
4,TATACACATAGACACACACACATACACGCACATACA [CACACA_site6908],9.99 ± 0.17
5,TCTTTGAATTTTTTAACACACACATGGGTGGATATA [CACACA_site8474],9.04 ± 0.38
6,AGGAAAAAAAAAATGTGTACTTAAAAAAAAAAAATT [XGTACX_site1471],8.51 ± 0.65
7,ACATTCTATATATACACACATACATAATAAAGAAAG [CACACA_site2771],9.05 ± 0.4
8,AATGGGTAAACATACACACACACATCTATATTTATA [CACACA_site7025],9.78 ± 0.4
9,AAAAAAAAAAAACATACACACACACTAATATTTATA [CACACA_site8038],9.6 ± 0.23
10,TACACGCTAAAATACACACACACACCCACATATATA [CACACA_site4153],10.2 ± 0.11
11,AAGAATACACCACGCACACACACTTGAGAAAAAATA [CACACA_site3828],9.96 ± 0.47
12,CATACACCCATACATACACACATACATATATATATA [CACACA_site8591],9.62 ± 0.15
13,TAAATTAAAAAACACACACACAAAAAAAAAAAAAAA [CACACA_site2263],9.41 ± 0.51
14,ACAAAAGGGGAATACACACACATATATAAATAAATA [CACACA_site7111],9.59 ± 0.6
15,AATAGAACAAATAAAACACACACATATATATATATA [CACACA_site8893],9.76 ± 0.37
16,TAGTATAATATGAACACACACACACCCACAAAAAAA [CACACA_site2009],10 ± 0.29
17,AATCATGCTCCGGAAAGTACATAAATAAATAAATAA [XGTACX_site1690],8.85 ± 0.56
18,GACGACTATATTAATTGTACTCAATTTAAGCATAAT [XGTACX_site2750],8.72 ± 0.35
19,ATAAATAAAACAACAGTGCAATAAAATTAGTTGAGG,9.07 ± 0.54
20,AATGGGTAAACATACACACACACATATATATATATA [CACACA_site1991],10.2 ± 0.11
21,TAATTAACCTATGCATTCATATAGATACATAAATAT [CACACA_negctrl_site885],8.72 ± 0.51
22,ATAAAAAAAGGACACACACACATATATATATATATA [CACACA_site5662],10.46 ± 0.05
23,AAAAAAATAAAACACACACACAAAAAAATAAAAATA [CACACA_site465],9.56 ± 0.3

row,Sequence,gcPBM binding intensity (ln)
1,TGAACTCACGAGCACACACACACATATATATATATA [CACACA_site8248],10.3 ± 0.25
2,TTAATATGAAAACTCTGTACCCAACCTTCTTATGGA [XGTACX_site2126],8.62 ± 0.28
3,CCTTTAAGCAAAAACACACACACATATATATATATA [CACACA_site348],9.945 ± 0.035
4,TGCATATACGCAAGCACACATATATATATATATATA [CACACA_site1069],10.1 ± 0.4
5,ACAAGAACAGAACGTACACACACATATATATATATA [CACACA_site9143],10.175 ± 0.0071
6,GGAATATAAATACATACACACATATATATATATATA [CACACA_site4998],10 ± 0.33
7,AAATAACACATATATACACACATATAACTATAATAT [CACACA_site7298],9.29 ± 0.4
8,TGTACCTTATTAATATATTTAACTCGCCTTATATAC [XGTACX_negctrl_site289],8.96 ± 0.36
9,CTTTTTTGTTAAAGTGTGCGCAATAGTTATAGACTT [GTGCAC_site9670],8.87 ± 0.38
10,AAAAAAAAAAAAAGTACACACATACAGATAAATATA [CACACA_site5067],9.16 ± 0.48
11,CTCTTGTCATTTTGCACACACACATGGATAGGTTAT [CACACA_site5655],9.81 ± 0.33
12,TAAACAAATAAATAAACACACAATATATGTATATAT [CACACA_site3803],9.05 ± 0.38
13,TGAATGTAAGAAAATACACACTAGTATAGTAACACC [CACACA_site5131],9.24 ± 0.38
14,ATAAAGATAATATATGCACACATATAAATATATAAA [CACACA_site9153],9.09 ± 0.43
15,ATAAATGACAGACACACACACAAAAAAAAAAAACAA [CACACA_site2626],9.84 ± 0.57
16,AAAAAAATTTGGCATACACACACACCCCCACCCACA [CACACA_site8094],10.41 ± 0.05
17,CATATACTCGGACACACACACACACCGACAAAAAAA [CACACA_site4433],10.1 ± 0.41
18,GGAATATTAATAAGAGTGCATTTTGTATTCAATATG,8.66 ± 0.41
19,ATAATACCCAAGCACACACACACACCGATATATATA [CACACA_site8344],10.4 ± 0.2
20,ATGAACAAGGGGCACACACACATTATGACTAATTTA [CACACA_site3204],9.6 ± 0.45
21,CACACGCACGAACACACACACATATAAATATAAATA [CACACA_site6299],9.71 ± 0.44
